Assay results taken from PubChem BioAssay (EPA / NIEHS).
Results filed as inconclusive are left out. Activity calls are given as the source filed them. The calls were made as follows, unless noted: active = hit-call score of the fitted dose curve at least 0.9, where 1 is the maximum; inactive = score below 0.9.

Legend:
[1] = CCTE_Shafer_MEA_dev_per_burst_interspike_interval: CCTE's Neural Network Formation Assay for Burst Interspike Interval, Shafer Lab (AID 2284044);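 also: mean spike spacing inside bursts as AUC over recordings on days 5 7 9 12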
Outline: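 Primary rat cortical neurons on 48-well MEA plates, exposed from day 0 through day 12, treatment renewed at DIV 5 and 9. Within-burst interspike interval recorded days 5, 7, 9, 12, well-averaged, summarised as AUC; negative fit versus DMSO.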

[2] = CCTE_Shafer_MEA_dev_burst_duration_mean: CCTE's Neural Network Formation Assay for Mean Burst Duration, Shafer Lab (AID 2284045)
Outline: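 Primary rat cortical neurons on PEI-coated 16-electrode MEA wells, exposed from plating through day 12 with compound renewed at DIV 5 and 9; spontaneous activity recorded days 5, 7, 9, 12. Well-mean burst duration collapsed as trapezoidal AUC, fitted for loss versus DMSO.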

[3] = CCTE_Shafer_MEA_dev_interburst_interval_mean: CCTE's Neural Network Formation Assay for Mean Interburst Interval, Shafer Lab (AID 2284046);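 also: well-mean interburst interval of bursting electrodes as AUC over four recording days; curve fitted for decrease in interburst interval relative to DMSO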
Outline: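 Primary rat cortical neurons on PEI-coated 48-well MEA plates (laminin added with cells at plating) (16 electrodes/well), exposed from plating day 0 with renewal at DIV 5 and 9. Mean inter-burst interval averaged over bursting electrodes, AUC across days 5, 7, 9, 12; DMSO baseline.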

[4] = CCTE_Shafer_MEA_dev_inter_network_spike_interval_mean: CCTE's Neural Network Formation Assay for Mean Inter-network Spike Interval, Shafer Lab (AID 2284047)
Outline: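 Mean time between consecutive network-spike peaks, recorded extracellularly (adaptive spike detection) on DIV 5, 7, 9 and 12, summarized as trapezoidal AUC. Rat cortical cultures on MEAs dosed continuously days 0–12, re-dosed at feeds; loss-of-signal fit relative to DMSO.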

[5] = CCTE_Shafer_MEA_dev_network_spike_number: CCTE's Neural Network Formation Assay for Number of Network Spikes, Shafer Lab (AID 2284048);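 also: synchronized bursts across electrodes counted on days 5 7 9 12 and integrated as AUC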
Outline: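 Primary rat cortical neurons were seeded at 1.5 x 10^5 cells/well on PEI-coated 16-electrode MEA wells with laminin, exposed from plating day 0, compound renewed at DIV 5 and 9. Network spikes were recorded on days 5, 7, 9, 12 and summarized as trapezoidal AUC versus DMSO.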

[6] = CCTE_Shafer_MEA_dev_network_spike_peak: CCTE's Neural Network Formation Assay for Mean Number of Electrodes in Network Spike, Shafer Lab (AID 2284049)
Outline: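 Continuous 12-day exposure of rat cortical cultures, starting at plating, on MEA plates. Endpoint: electrodes participating in network-spike peaks, AUC across DIV 5–12, DMSO as negative control.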

[7] = CCTE_Shafer_MEA_dev_spike_duration_mean: CCTE's Neural Network Formation Assay for Mean Spike Duration, Shafer Lab (AID 2284051);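 also: mean network spike duration pooled as area under curve over DIV 5 to 12 recordings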
Outline: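 Spontaneous activity was recorded on days 5, 7, 9 and 12 from rat cortical cultures grown on microelectrode arrays and dosed continuously from day 0, with media and compound renewed after the DIV 5 and 9 recordings. Network-spike duration was collapsed by area under the curve.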

[8] = CCTE_Shafer_MEA_dev_network_spike_duration_std: CCTE's Neural Network Formation Assay for Standard Deviation of Network Spike Duration, Shafer Lab (AID 2284052);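 also: hits are decreases in network spike duration SD versus DMSO vehicle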
Outline: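 Network spike duration variability was collapsed across recordings on days 5, 7, 9 and 12 by trapezoidal area-under-curve and fitted downward against DMSO. Cultures were rat cortical neurons on PEI-coated MEA plates, dosed continuously from plating, refed with compound DIV 5/9.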

[9] = CCTE_Shafer_MEA_dev_per_network_spike_spike_number_mean: CCTE's Neural Network Formation Assay for Mean Number of Spikes in a Network Spike, Shafer Lab (AID 2284053)
Outline: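 Mean spike count within each network spike, taken in a 0.05 s window at its peak, was recorded on days 5, 7, 9 and 12 and integrated as trapezoidal area under the curve. Rat cortical cultures on MEA plates received continuous compound from day 0, refreshed at medium changes on DIV 5 and 9.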

[10] = CCTE_Shafer_MEA_dev_per_network_spike_spike_percent: CCTE's Neural Network Formation Assay for Percent of Spikes in a Network Spike, Shafer Lab (AID 2284054)
Outline: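 Primary rat cortical neurons on 16-electrode MEA wells (PEI-coated, laminin at plating), exposed from day 0 with renewal at DIV 5 and 9; spikes within 0.05 s of network-spike peaks over total spikes, AUC across days 5, 7, 9, 12.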

[11] = CCTE_Shafer_MEA_dev_AB: CCTE's Alamar Blue Assay for Cytotoxicity in the Neural Network Formation Assay, Shafer Lab (AID 2284083; active = hit-call score of the fitted dose curve at least 0.9, where 1 is the maximum;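 also: resazurin reduction fluorescence as viability of cultured neurons; twelve days of exposure from plating with re-dosing on DIV 5 and 9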)
Outline: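 Resazurin fluorescence, relative to DMSO, gauges viability after twelve days of exposure that began at plating of rat cortical neurons (1.5 x 10^5 cells/well, 48-well MEA); treatment renewed with full medium exchange on DIV 5 and 9.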

[12] = CCTE_Shafer_MEA_dev_mutual_information_norm: CCTE's Neural Network Formation Assay for Mutual Information Normalization, Shafer Lab (AID 2284091)
Outline: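 Rat cortical cultures, 48-well MEA, continuous exposure DIV 0–12 with full media/compound change DIV 5 and 9. Readout: inter-electrode mutual information, AxIS adaptive spike detection; AUC across DIV 5/7/9/12 recordings; DMSO baseline, negative fitting direction.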

[13] = CCTE_Shafer_MEA_dev_correlation_coefficient_mean: CCTE's Neural Network Formation Assay for Mean Correlation Coefficient, Shafer Lab (AID 2284093)
Outline: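 Primary rat cortical neurons on PEI-coated 48-well MEA plates (16 electrodes/well) were exposed from plating day 0 through DIV12, with compound renewed at DIV5 and 9. Pairwise spike correlations were averaged per well; trapezoidal AUC across DIV5, 7, 9, 12.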

[14] = TAMU_PeakParms_SingleDonor1434_Chronotropy: Texas A&M University (TAMU) 1.5-hr Human Induced Pluripotent Stem Cell (iPSC)-derived Cardiomyocytes Calcium (Ca+2) Flux Assay for Cardiotoxicity: Chronotropy (changes in peak frequency) (AID 2284217); conditions: actives raise or lower the signal
Outline: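 Beat rate, as mean Ca2+-flux peak frequency, was read from donor 1434 iPSC cardiomyocytes 90 min after exposure to 0.2–100 uM test chemical (0.5% DMSO). Wells that stopped beating were excluded; EC05 from bidirectional DMSO-referenced fitting.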

[15] = TAMU_HCS_1.5hr_SingleDonor1434_Cytotoxicity: Cytotoxicity Assessment using High-content Screening (HCS) Fluorescent Imaging for the Texas A&M University (TAMU) 1.5-hr Human Induced Pluripotent Stem Cell (iPSC)-derived Cardiotoxicity Assay (AID 2284234; active = hit-call score of the fitted dose curve at least 0.9, where 1 is the maximum)
Outline: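 Human iPSC-derived cardiomyocytes dosed at 0.2, 1, 10, 100 uM final (0.5% DMSO) for 90 min at 37 C. Hoechst 33342-stained nuclei counted by 10x high-content imaging; POD is EC10, a 10% drop in total cell count versus DMSO.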

[16] = TAMU_PeakParms_SingleDonor1434_Asystole: Texas A&M University (TAMU) 1.5-hr Human Induced Pluripotent Stem Cell (iPSC)-derived Cardiomyocytes Calcium (Ca+2) Flux Assay for Cardiotoxicity: Asystole (quiescence of beating) (AID 2284328; active = hit-call score of the fitted dose curve at least 0.9, where 1 is the maximum)
Outline: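 Human iPSC-derived cardiomyocytes (donor 1434) were exposed to 0.2, 1, 10 and 100 uM compound in 0.5% DMSO for 90 min at 37C. Ca2+-dye fluorescence gave average peak frequency; POD is EC95, a 95% beat-rate drop versus DMSO.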

Measured: AC50

c1ccc2cc3c(cc2c1)-c1cccc2cccc-3c12
active: [14] 9.92 µM
inactive: all other assays above
